Measured values taken from PubChem BioAssay (EPA / NIEHS).
Active and inactive are the calls of the source. How the source made its calls: active means hit-call score of the fitted dose curve at least 0.9, where 1 is the maximum; inactive means score below 0.9.

What was measured:
[1] = APR_HepG2_NuclearSize_72hr: Apredica 72-hour HepG2 Assay for Nuclear Size (AID 2282925); settings: high-content imaging, actives raise or lower the signal
Procedure, shortened: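 Nuclear size was read by high-content imaging of Hoechst 33342 stain after formaldehyde fixation. Compounds ran 72 h on HepG2 at 0.39 to 200 uM, with final DMSO 0.5% v/v. Curves fitted both directions relative to DMSO control.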

[2] = ATG_CRE_CIS: Attagene CIS-FACTORIAL HepG2 Assay for human cAMP Responsive Element (CRE) binding protein 3 (AID 2282926); settings: HepG2 CRE cis-reporter, Attagene multiplexed mRNA; actives raise or lower the signal
Procedure, shortened: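 Endogenous transcription factor activity read via CRE-regulated reporter transcripts in transfected HepG2 cells. After 24 h exposure, RNA was reverse-transcribed, amplified, fluorescently labelled and sized by capillary electrophoresis; gain or loss fitted against DMSO.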

[3] = target: CCAAT/enhancer-binding protein beta (Homo sapiens) (UniProt P17676); assay: ATG_C_EBP_CIS: Attagene CIS-FACTORIAL HepG2 Assay for human CCAAT/Enhancer Binding Protein (C/EBP) beta (AID 2282927); settings: HepG2 Attagene cis-factorial transcription factor reporter; actives raise or lower the signal
Procedure, shortened: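 Changes in reporter mRNA, rather than exogenous chimeric receptor activity, reflect native C/EBP signalling in transfected HepG2 cells dosed for 24 h; transcripts are detected by RT-PCR and capillary electrophoresis.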

[4] = ATG_CMV_CIS: Attagene CIS-FACTORIAL HepG2 Assay for human CMV (Internal Marker) (AID 2282928); settings: HepG2 CMV promoter reporter, transcription factor profiling; actives raise or lower the signal;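 further: endpoint acts as a background internal control marker rather than a target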
Procedure, shortened: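 Bidirectional fits against DMSO are applied to reporter mRNA, read by RT-PCR with capillary electrophoresis, from HepG2 cells exposed 24 h. The endpoint serves as an internal CMV background marker within the cis-factorial reporter panel.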

[5] = ATG_DR4_LXR_CIS: Attagene CIS-FACTORIAL HepG2 Assay for human Liver X Receptor (LXR), DR4 submotif (AID 2282929); settings: HepG2 Attagene DR4 cis-reporter, mRNA transcription; actives raise or lower the signal
Procedure, shortened: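 After transient transfection with multiplexed cis-promoter reporter units, HepG2 cells received test chemicals for 24 h. Reporter mRNA induction, detected by fluorescence after RT-PCR and capillary electrophoresis, was scored relative to DMSO.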

[6] = target: Aryl hydrocarbon receptor (Homo sapiens) (UniProt P35869); assay: ATG_Ahr_CIS: Attagene CIS-FACTORIAL HepG2 Assay for human Aryl Hydrocarbon Receptor (Ahr) (AID 2282930); settings: HepG2 AhR cis-factorial reporter transcription; actives raise or lower the signal
Procedure, shortened: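 HepG2, transient MRTU (cis) transfection, 24 h exposure. RNA → cDNA → PCR → 6-FAM primer extension → HpaI 2 h 37 C → CE. Fit: bidirectional, DMSO baseline.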

[7] = ATG_AP_1_CIS: Attagene CIS-FACTORIAL HepG2 Assay for human Activator Protein 1 (AP-1) (AID 2282931); settings: HepG2 Attagene cis-factorial AP-1 reporter mRNA; actives raise or lower the signal
Procedure, shortened: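 After 24 h incubation with test chemical, RNA from transfected HepG2 cells was reverse-transcribed, amplified, fluorescently labelled and digested before capillary electrophoresis. Reporters were driven by cis-regulatory promoters; activity fitted bidirectionally versus DMSO.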

[8] = ATG_AP_2_CIS: Attagene CIS-FACTORIAL HepG2 Assay for human Activator Protein 2 (AP-2) (AID 2282932); settings: HepG2 AP-2 cis-reporter, Attagene transcription factor profiling; actives raise or lower the signal
Procedure, shortened: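 Transiently transfected HepG2 cells are exposed to chemical for 24 h. Reporter transcripts are then measured as fluorescence following RT-PCR and capillary separation, and gain- or loss-of-signal is fitted relative to DMSO.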

[9] = target: Retinoic acid receptor alpha (Homo sapiens) (UniProt P10276); assay: ATG_DR5_RAR_CIS: Attagene CIS-FACTORIAL HepG2 Assay for human Retinoic Acid Receptor Alpha (RARE), DR5 submotif (AID 2282934); settings: HepG2 Attagene cis-factorial RARE DR5 reporter, mRNA; actives raise or lower the signal;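 on AC50: reporter responds to endogenous RAR alpha beta and gamma in HepG2 not RARA alone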
Procedure, shortened: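 HepG2, transient cis-reporter transfection, 24 h exposure. mRNA readout: RT-PCR, FAM label, HpaI cut, capillary electrophoresis. DMSO baseline, gain/loss fitting.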

[10] = ATG_BRE_CIS: Attagene CIS-FACTORIAL HepG2 Assay for human Bone Morphogenetic Protein (BMP) Response Element (BRE) (AID 2282933); settings: HepG2 BMP response element reporter, Attagene transcription factor profiling; actives raise or lower the signal
Procedure, shortened: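 Endogenous transcription factor activity at a BMP response element was monitored in transfected HepG2 cells 24 h after dosing. Fluorescent RT-PCR products were resolved by capillary electrophoresis, and activity was fitted in both directions versus DMSO.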

Retinoic acid receptor alpha (Homo sapiens), sequence (P10276 whole entry, looked up): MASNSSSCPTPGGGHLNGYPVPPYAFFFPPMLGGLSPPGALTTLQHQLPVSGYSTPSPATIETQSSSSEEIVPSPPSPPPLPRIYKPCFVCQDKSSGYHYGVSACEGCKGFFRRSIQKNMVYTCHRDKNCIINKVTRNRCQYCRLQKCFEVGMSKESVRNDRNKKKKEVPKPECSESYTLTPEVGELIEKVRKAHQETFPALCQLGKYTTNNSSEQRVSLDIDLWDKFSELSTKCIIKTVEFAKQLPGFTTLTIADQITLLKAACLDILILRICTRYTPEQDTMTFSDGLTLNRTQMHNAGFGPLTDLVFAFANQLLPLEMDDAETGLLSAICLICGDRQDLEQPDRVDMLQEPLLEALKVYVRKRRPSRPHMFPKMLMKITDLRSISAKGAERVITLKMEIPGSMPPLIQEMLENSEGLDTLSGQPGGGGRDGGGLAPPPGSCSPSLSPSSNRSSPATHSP
Aryl hydrocarbon receptor (Homo sapiens), sequence (P35869 whole entry, looked up): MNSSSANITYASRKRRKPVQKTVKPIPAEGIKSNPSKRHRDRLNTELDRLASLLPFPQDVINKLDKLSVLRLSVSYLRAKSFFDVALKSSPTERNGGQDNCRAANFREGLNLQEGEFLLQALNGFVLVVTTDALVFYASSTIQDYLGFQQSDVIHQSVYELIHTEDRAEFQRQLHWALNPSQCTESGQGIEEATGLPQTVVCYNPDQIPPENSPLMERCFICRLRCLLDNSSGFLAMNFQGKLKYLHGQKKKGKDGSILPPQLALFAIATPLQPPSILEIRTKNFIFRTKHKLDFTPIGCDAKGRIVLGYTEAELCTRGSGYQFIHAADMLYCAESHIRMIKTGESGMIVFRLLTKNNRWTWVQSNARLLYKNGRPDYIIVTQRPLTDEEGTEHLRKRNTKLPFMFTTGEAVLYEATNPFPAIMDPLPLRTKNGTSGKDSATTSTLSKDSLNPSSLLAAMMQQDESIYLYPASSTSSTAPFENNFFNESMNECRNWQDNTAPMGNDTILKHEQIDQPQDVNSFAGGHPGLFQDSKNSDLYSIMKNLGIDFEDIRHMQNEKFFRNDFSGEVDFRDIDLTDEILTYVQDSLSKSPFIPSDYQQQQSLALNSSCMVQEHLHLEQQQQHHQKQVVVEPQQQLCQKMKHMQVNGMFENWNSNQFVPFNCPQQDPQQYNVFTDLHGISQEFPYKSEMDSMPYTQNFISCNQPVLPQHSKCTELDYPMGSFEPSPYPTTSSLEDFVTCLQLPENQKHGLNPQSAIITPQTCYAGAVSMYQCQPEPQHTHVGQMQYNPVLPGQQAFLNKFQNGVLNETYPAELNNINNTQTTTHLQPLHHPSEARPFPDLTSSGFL
CCAAT/enhancer-binding protein beta (Homo sapiens), sequence (P17676 whole entry, looked up): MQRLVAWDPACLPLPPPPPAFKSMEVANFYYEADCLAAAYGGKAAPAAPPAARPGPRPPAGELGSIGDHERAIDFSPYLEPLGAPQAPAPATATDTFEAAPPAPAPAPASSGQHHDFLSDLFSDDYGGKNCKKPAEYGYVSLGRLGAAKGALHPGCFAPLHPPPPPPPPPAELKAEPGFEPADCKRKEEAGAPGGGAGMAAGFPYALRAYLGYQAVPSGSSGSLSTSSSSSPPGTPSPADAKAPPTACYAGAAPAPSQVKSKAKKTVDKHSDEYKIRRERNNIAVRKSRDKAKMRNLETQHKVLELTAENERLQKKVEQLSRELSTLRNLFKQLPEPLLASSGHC

CNC(=O)Oc1cccc2ccccc12
outcome [1]: inactive
outcome [2]: inactive
outcome [3]: inactive
AC50 [4]: 50 µM (active)
outcome [5]: inactive
AC50 [6]: 6.71 µM (active)
outcome [7]: inactive
outcome [8]: inactive
outcome [9]: inactive

N#Cc1c[nH]cc1-c1cccc2c1OC(F)(F)O2
outcome [1]: inactive
AC50 [2]: 10.8 µM (active)
AC50 [3]: 8.24 µM (active)
AC50 [4]: 29 µM (active)
AC50 [5]: 1.19 µM (active)
outcome [7]: inactive
AC50 [8]: 13.5 µM (active)
AC50 [10]: 22.2 µM (active)

CCCCOCN(C(=O)CCl)c1c(CC)cccc1CC
outcome [1]: inactive
AC50 [2]: 0.654 µM (active)
AC50 [3]: 0.647 µM (active)
outcome [4]: inactive
outcome [5]: inactive
outcome [6]: inactive
outcome [7]: inactive
outcome [8]: inactive
outcome [10]: inactive

CCCCC(C#N)(Cn1cncn1)c1ccc(Cl)cc1 (stereo not drawn)
outcome [1]: inactive
outcome [2]: inactive
outcome [3]: inactive
outcome [4]: inactive
outcome [5]: inactive
outcome [6]: inactive
outcome [7]: inactive
outcome [8]: inactive
outcome [9]: inactive

CCCN(CC)CC1COC2(CCC(C(C)(C)C)CC2)O1 (stereo not drawn)
outcome [1]: inactive
AC50 [2]: 13.6 µM (active)
outcome [3]: inactive
AC50 [4]: 17.8 µM (active)
outcome [5]: inactive
AC50 [6]: 26.1 µM (active)
outcome [8]: inactive
AC50 [9]: 2.75 µM (active)

COC(=O)NS(=O)(=O)c1ccc(N)cc1
outcome [1]: inactive
outcome [2]: inactive
AC50 [3]: 13.2 µM (active)
outcome [4]: inactive
outcome [5]: inactive
outcome [6]: inactive
outcome [8]: inactive

COP(=S)(OC)Oc1ccc([N+](=O)[O-])c(C)c1
outcome [1]: inactive
AC50 [2]: 17.8 µM (active)
outcome [3]: inactive
outcome [4]: inactive
outcome [5]: inactive
outcome [6]: inactive
outcome [8]: inactive

CCSC(=O)N1CCCCCC1
outcome [1]: inactive
outcome [2]: inactive
outcome [3]: inactive
outcome [4]: inactive
outcome [5]: inactive
outcome [6]: inactive
outcome [8]: inactive
outcome [9]: inactive

CCOc1nc(F)cc2nc(S(=O)(=O)Nc3c(Cl)cccc3Cl)nn12
outcome [1]: inactive
outcome [2]: inactive
outcome [3]: inactive
outcome [4]: inactive
outcome [5]: inactive
outcome [6]: inactive
outcome [8]: inactive

COC(=O)N(C(=O)N1CO[C@@]2(C(=O)OC)Cc3cc(Cl)ccc3C2=N1)c1ccc(OC(F)(F)F)cc1
outcome [1]: inactive
AC50 [2]: 0.67 µM (active)
outcome [3]: inactive
outcome [4]: inactive
AC50 [5]: 13.8 µM (active)
outcome [6]: inactive
outcome [8]: inactive
AC50 [10]: 2.96 µM (active)
outcome [9]: inactive

Clc1cccc(C(Cl)(Cl)Cl)n1
outcome [1]: inactive
outcome [2]: inactive
outcome [3]: inactive
outcome [4]: inactive
outcome [5]: inactive
outcome [6]: inactive
outcome [8]: inactive
outcome [10]: inactive

CCOP(=S)(OCC)Oc1nc(Cl)n(C(C)C)n1
outcome [1]: inactive
outcome [2]: inactive
outcome [3]: inactive
outcome [4]: inactive
AC50 [5]: 6.85 µM (active)
outcome [6]: inactive
outcome [7]: inactive
outcome [8]: inactive
outcome [9]: inactive

CCC(C)n1c(=O)[nH]c(C)c(Br)c1=O (stereo not drawn)
outcome [1]: inactive
outcome [2]: inactive
outcome [4]: inactive
outcome [5]: inactive
outcome [6]: inactive
outcome [7]: inactive
outcome [8]: inactive

CCOc1nc(C(Cl)(Cl)Cl)ns1
outcome [1]: inactive
AC50 [2]: 20.8 µM (active)
outcome [4]: inactive
outcome [5]: inactive
outcome [6]: inactive
outcome [8]: inactive
AC50 [10]: 24.6 µM (active)
outcome [9]: inactive

Clc1nc(Cl)nc(Nc2ccccc2Cl)n1
outcome [1]: inactive
AC50 [2]: 76.6 µM (active)
AC50 [4]: 27.4 µM (active)
outcome [5]: inactive
outcome [6]: inactive
outcome [8]: inactive
outcome [10]: inactive
outcome [9]: inactive

N#Cc1c(Cl)cccc1Cl
outcome [1]: inactive
outcome [2]: inactive
outcome [4]: inactive
outcome [5]: inactive
outcome [6]: inactive
outcome [8]: inactive

COc1ccc(-c2ccccc2)cc1NNC(=O)OC(C)C
outcome [1]: inactive
outcome [2]: inactive
AC50 [4]: 13.5 µM (active)
outcome [5]: inactive
outcome [8]: inactive
outcome [9]: inactive

O=C(Nc1ccccc1-c1ccc(Cl)cc1)c1cccnc1Cl
outcome [1]: inactive
outcome [2]: inactive
outcome [4]: inactive
outcome [5]: inactive
outcome [6]: inactive
outcome [8]: inactive
outcome [9]: inactive

Cc1nc(N(C)C)nc(OC(=O)N(C)C)c1C
outcome [1]: inactive
outcome [2]: inactive
outcome [4]: inactive
outcome [5]: inactive
outcome [6]: inactive
outcome [8]: inactive
outcome [10]: inactive
outcome [9]: inactive

CCOP(=O)(OCC)Oc1nc(Cl)c(Cl)cc1Cl
outcome [1]: inactive
outcome [2]: inactive
AC50 [4]: 19.6 µM (active)
outcome [5]: inactive
outcome [6]: inactive
outcome [7]: inactive
outcome [8]: inactive
outcome [9]: inactive

N#CN=C1SCCN1Cc1ccc(Cl)nc1
outcome [1]: inactive
outcome [2]: inactive
outcome [4]: inactive
outcome [5]: inactive
outcome [6]: inactive
outcome [7]: inactive
outcome [8]: inactive
outcome [9]: inactive

O=C(O)c1c(Cl)ccc2cc(Cl)cnc12
outcome [1]: inactive
outcome [2]: inactive
outcome [4]: inactive
outcome [5]: inactive
outcome [6]: inactive
outcome [7]: inactive
outcome [8]: inactive
outcome [9]: inactive

CC(C)Oc1cccc(NC(=O)c2ccccc2C(F)(F)F)c1
outcome [1]: inactive
AC50 [2]: 13.6 µM (active)
AC50 [4]: 41.8 µM (active)
outcome [5]: inactive
AC50 [6]: 22.2 µM (active)
outcome [7]: inactive
outcome [8]: inactive
AC50 [9]: 9.42 µM (active)

COP(=O)(OC)O/C(C)=C/C(=O)N(C)C
outcome [1]: inactive
outcome [2]: inactive
outcome [4]: inactive
outcome [5]: inactive
outcome [6]: inactive
outcome [8]: inactive
outcome [10]: inactive
outcome [9]: inactive
